According to article PMC5540273 (PLoS ONE, 2017):
Read-outs that look alike come from different tables or passages of the source.

Columns and labels:
[1] = system: MAPKAPK5; details: concentration: 1 μM, replicates: in singlicate; n = 1
[2] = system: MARK1; details: concentration: 1 μM, replicates: in singlicate; n = 1
[3] = system: MARK2; details: n = 1
[4] = system: MARK3; details: n = 1
[5] = system: MARK4; details: n = 1
[6] = system: MAST1; details: concentration: 1 μM, replicates: in singlicate; n = 1
[7] = system: T1, MEK1; details: concentration: 1 μM, replicates: in singlicate; n = 1
T1 construct: gene MAP2K1

[8] = system: T2, MEK2; details: concentration: 1 μM, replicates: in singlicate; n = 1
T2 construct: gene MAP2K2

[9] = system: T3, MEK3; details: concentration: 1 μM, replicates: in singlicate; n = 1
T3 construct: gene MAP2K3

[10] = system: T4, MEK4; details: concentration: 1 μM, replicates: in singlicate; n = 1
T4 construct: gene MAP2K4

[11] = concentration: 1 μM, replicates: in singlicate
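Note: KINOMEscan kinase panel screen.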

| SMILES | %Inh [1] [%] | %Inh [2] [%] | %Inh [3, 11] [%] | %Inh [4, 11] [%] | %Inh [5, 11] [%] | %Inh [6] [%] | %Inh [7] [%] | %Inh [8] [%] | %Inh [9] [%] | %Inh [10] [%] | %Inh ([3]; 1 µM) [%] | %Inh ([4]; 1 µM) [%] | %Inh ([5]; 1 µM) [%] |
| --- | --- | --- | --- | --- | --- | --- | --- | --- | --- | --- | --- | --- | --- |
| O=C(O)C(F)(F)F.O=C(O)C(F)(F)F.O=c1[nH]ccc2nc(N[C@@H]3CCCNC3)nc(Nc3ccc(S(=O)(=O)N4CCOCC4)cc3)c12 [GSK2177277] | 61 | 95.3 | 98.2 | 90.5 | 97.1 | 27 | 96.6 | 91.6 | 99.4 | 99.4 | – | – | – |
| O=C(NC1CCN(c2ccnc(Nc3ccc(F)cc3)n2)C1)c1cc2ccccc2s1 (stereo not drawn) [GSK1379716] | 0 | 0 | 0 | 0 | 10 | 0 | 0 | 4 | 0 | 20 | – | – | – |
| CN1CCN(CCCNc2nccc(-c3c(-c4ccc(F)cc4)nn4cc(C(F)(F)F)ccc34)n2)CC1 [GW621581] | 0 | 7 | 0 | 16 | 16 | 0 | 0 | 0 | 0 | 10 | – | – | – |
| O=C(Nc1ccccc1F)NC1CCN(c2ccnc(Nc3ccc(F)cc3)n2)CC1 [GSK1379800] | 0 | 0 | 0 | 0 | 2 | 0 | 0 | 0 | 0 | 4 | – | – | – |
| Cl.Cl.NCC(NC(=O)c1cc(-c2ccccc2)c(-c2ccnc3[nH]ccc23)s1)c1ccccc1 (stereo not drawn) [GSK1321561] | 0 | 0 | 0 | 11 | 3 | 0 | 5 | 0 | 51 | 42 | – | – | – |
| c1ccc(-c2cnc3nccnn23)cc1 [AH20685] | 0 | 0 | 0 | 0 | 0 | 0 | 0 | 0 | 0 | 2 | – | – | – |
| CCn1c(-c2nonc2N)nc2c(C#CC(C)(C)O)nc(OC[C@H](N)c3ccccc3)cc21 [GSK943949] | 7 | 54 | 0 | 0 | 37 | 4 | 1 | 0 | 69 | 15 | – | – | – |
| CC(C)(C)c1ccc2nccc(Nc3cccc(O)c3)c2c1 [GW856795] | 0 | 9 | 2 | 27 | 21 | 22 | 46 | 44 | 49 | 0 | – | – | – |
| Nc1ncc(-c2cccnc2)c2scc(-c3ccc4c(c3)CCN4C(=O)Cc3ccccc3)c12 [GSK683281] | 0 | 0 | 0 | 19 | 0 | 0 | 0 | 1 | 0 | 66 | – | – | – |
| COC(=O)Nc1nc2cc(Oc3ccc(NC(=O)Nc4cc(C(F)(F)F)ccc4F)cn3)ccc2[nH]1.Cl.Cl [GW681170] | 0 | 0 | 0 | 14 | 0 | 24 | 0 | 2 | 7 | 0 | – | – | – |
| CNC(=O)c1ccccc1Nc1nc(Nc2ccc(N3CCOCC3)cc2)ncc1Cl.Cl [GSK1576028] | 0 | 95.2 | 92.6 | 95.5 | 96.8 | 0 | 88 | 87 | 87 | 74 | – | – | – |
| Nc1n[nH]c2cnc(-c3ccccc3)cc12 [SB-642124] | 0 | 0 | 0 | 0 | 0 | 14 | 0 | 0 | 0 | 37 | – | – | – |
| C[C@@H]1CC[C@@H](C(=O)Nc2ccccc2)CN1c1cc(-c2ccc3c(N)n[nH]c3c2)nc(N)n1 [GSK2286062] | 0 | 0 | 9 | 0 | 0 | 3 | 15 | 1 | 33 | 8 | – | – | – |
| Oc1cc(Nc2ccnc3cc(I)ccc23)ccc1F [GW552771] | 0 | 0 | 0 | 0 | 5 | 20 | 0 | 0 | 11 | 34 | – | – | – |
| COc1cc(Nc2nccc(N3CCC(NC(=O)c4cc5ccccc5s4)C3)n2)cc(OC)c1OC (stereo not drawn) [GSK1379760] | 1 | 7 | 12 | 0 | 22 | 1 | 7 | 0 | 3 | 0 | – | – | – |
| CCc1ccc(-c2ccc3c(c2)-c2c(cnn2C)S(=O)(=O)N3C)cc1 | 0 | 0 | 0 | 3 | 7 | 0 | 1 | 0 | 0 | 6 | – | – | – |
| CN(C)Cc1ccc(-c2ccc3c(Nc4ccc(Oc5ccccn5)cc4)ccnc3c2)o1 [GW567148] | 0 | 2 | 0 | 0 | 13 | 11 | 94.7 | 96.8 | 0 | 26 | – | – | – |

| SMILES | %Inh [1] [%] | %Inh [2] [%] | %Inh [3, 11] [%] | %Inh [4, 11] [%] | %Inh [5, 11] [%] | %Inh [6] [%] | %Inh [7] [%] | %Inh [8] [%] | %Inh [9] [%] | %Inh [10] [%] | %Inh ([3]; 1 µM) [%] | %Inh ([4]; 1 µM) [%] | %Inh ([5]; 1 µM) [%] |
| --- | --- | --- | --- | --- | --- | --- | --- | --- | --- | --- | --- | --- | --- |
| CSc1cccc2c(-c3ccncn3)c(-c3ccc(F)cc3)nn12 [GW514786] | 0 | 0 | 0 | 0 | 0 | 0 | 0 | 0 | 0 | 4 | – | – | – |
| CCn1c(-c2nonc2N)nc2c(C#CC(C)(C)O)ncc(OCCCCN)c21.O=C(O)C(F)(F)F.O=C(O)C(F)(F)F [GSK507274] | 0 | 0 | – | – | – | 56 | 0 | 34 | 0 | 1 | 68 | 71 | 0 |
| COc1cccc(-c2ccc3c(NC(=O)C4CC4)n[nH]c3n2)c1 [SB-710903] | 0 | 0 | 0 | 0 | 9 | 42 | 0 | 0 | 0 | 17 | – | – | – |
| Cn1cc(-c2ccc3c(c2)CCN3C(=O)Cc2cccc(Cl)c2)c2c(N)ncnc21 [GSK2606590] | 0 | 2 | 2 | 3 | 11 | 0 | 19 | 0 | 0 | 33 | – | – | – |
| Clc1ccc(-c2nn3ncccc3c2-c2ccnc(Nc3ccc4c(c3)OCCO4)n2)cc1 [GW829116] | 0 | 0 | 0 | 20 | 0 | 0 | 6 | 27 | 14 | 1 | – | – | – |
| NCCCC(NC(=O)c1cc(Br)c(-c2ccnc3[nH]ccc23)s1)c1ccccc1.O=C(O)C(F)(F)F.O=C(O)C(F)(F)F (stereo not drawn) [GSK1287544] | 0 | 0 | 2 | 20 | 4 | 0 | 0 | 0 | 71 | 50 | – | – | – |
| COc1cc2c(cc1OCCN1CCNCC1)ncc1c3ccc(C#N)cc3[nH]c21 | 0 | 0 | 8 | 0 | 0 | 83 | 34 | 57 | 34 | 18 | – | – | – |
| COCCOCCOc1cc2ncc3c4ccc(C#N)cc4[nH]c3c2cc1OC | 0 | 0 | 13 | 7 | 0 | 69 | 48 | 80 | 12 | 0 | – | – | – |
| COc1ccc(-c2coc3ccc(-c4nnc(SCc5ccc(OC)c(C(F)(F)F)c5)o4)cc23)cc1 | 23 | 5 | 2 | 0 | 4 | 13 | 13 | 22 | 10 | 30 | – | – | – |
| COc1ccc(Nc2nccc(NCCNC(=O)c3cc4ccccc4s3)n2)cc1 [GSK1379896] | 0 | 0 | 0 | 4 | 0 | 0 | 0 | 0 | 0 | 16 | – | – | – |
| CCS(=O)(=O)c1ccc(OC)c(Nc2nccc(-c3c(-c4cccc(NC(=O)c5c(F)cccc5F)c4)nn4ncccc34)n2)c1 [GSK326180] | 0 | 6 | 22 | 0 | 9 | 0 | 31 | 18 | 2 | 25 | – | – | – |
| Cc1cccc(NC(=O)Nc2ccc(Oc3ncnc4ccn(C)c34)cc2)c1 | 0 | 0 | 0 | 6 | 0 | 0 | 0 | 29 | 5 | 0 | – | – | – |
| O=C(Nc1cccc(Oc2ccc3nc(NC(=O)C4CC4)cn3n2)c1)c1ccccc1C(F)(F)F | 0 | 0 | 6 | 21 | 12 | 0 | 69 | 82 | 17 | 0 | – | – | – |
| Cn1cc(-c2ccc3c(c2)CCN3C(=O)Cc2cccc(F)c2)c2c(N)ncnc21 [GSK2603358] | 0 | 69 | 0 | 0 | 34 | 5 | 15 | 0 | 0 | 26 | – | – | – |
| Cc1ccc(S(=O)(=O)Nc2ccc(Nc3nccc(Nc4cccc5[nH]ncc45)n3)cc2)cc1 [GSK581271] | 0 | 0 | 0 | 0 | 7 | 7 | 0 | 0 | 0 | 10 | – | – | – |
| Fc1ccc(-c2ncn(C3CCNCC3)c2-c2ccnc(Oc3ccc(-c4ccccc4)cc3)n2)cc1 [SB-245391] | 0 | 25 | 23 | 23 | 25 | 36 | 15 | 19 | 18 | 15 | – | – | – |
